The text below walks through data of PubChem BioAssay (EPA / NIEHS).

Test [1] addresses Aryl hydrocarbon receptor (Homo sapiens) (UniProt P35869). As to the kind of experiment: ATG_Ahr_CIS: Attagene CIS-FACTORIAL HepG2 Assay for human Aryl Hydrocarbon Receptor (Ahr) (AID 2282930). The following applies: HepG2 AhR cis-factorial reporter transcription; actives raise or lower the signal. The procedure, abridged: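 Values derive from bidirectional fitting against DMSO negative control. Underlying signal: cis-element reporter mRNA in transiently transfected HepG2, harvested 24 h post-dose and measured by RT-PCR plus capillary electrophoresis.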

The nature of test [2]: ATG_M_61_CIS: Attagene CIS-FACTORIAL HepG2 Assay for M61 Transcription Factor (Internal Marker) (AID 2282937). To be noted: HepG2 Attagene CIS-FACTORIAL M61 internal marker reporter; actives raise or lower the signal. The method in brief: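 Fluorescence from labelled cDNA fragments, separated by capillary electrophoresis, quantifies reporter induction. HepG2 cells bearing transiently transfected cis-promoter MRTUs were incubated with test chemical for 24 h; DMSO defined baseline for gain/loss fitting.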

The nature of test [3]: ATG_EGR_CIS: Attagene CIS-FACTORIAL HepG2 Assay for human Early Growth Response 1 (EGR1) (AID 2282938). To be noted: HepG2 Attagene CIS-FACTORIAL EGR reporter mRNA; actives raise or lower the signal. The procedure, abridged: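 Cell-based multiplex transcription assay: HepG2 carrying transfected cis-element reporter units, 24 h chemical treatment. Fluorescence from capillary electrophoresis of RT-PCR products gives mRNA levels; fitting is bidirectional relative to DMSO.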

Test [4] is described as follows: ATG_GRE_CIS: Attagene CIS-FACTORIAL HepG2 Assay for human Glucocorticoid Response Elements (GRE) (AID 2282947). The following applies: HepG2 GRE cis-reporter, Attagene multiplex mRNA; actives raise or lower the signal. The procedure, abridged: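 Cells (HepG2) bearing transfected cis-promoter reporter transcription units were treated with chemical for 24 hours. Reporter mRNA was measured via RT-PCR with capillary electrophoresis, and activity was fitted in both directions relative to DMSO.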

For test [5], the target named is Hypoxia-inducible factor 1-alpha (Homo sapiens) (UniProt Q16665). Nature of the test: ATG_HIF1a_CIS: Attagene CIS-FACTORIAL HepG2 Assay for human Hypoxia Inducible Factor 1 (HIF1A) (AID 2282951). The following applies: HepG2 Attagene cis-factorial HIF1a reporter transcription; actives raise or lower the signal. The procedure, abridged: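 In this multiplexed cell assay, HepG2 cells bearing transfected cis reporters are dosed for 24 h and reporter mRNA is read by RT-PCR plus capillary electrophoresis; signal increases and decreases are both scored against DMSO.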

Test [6] is described as follows: ATG_MRE_CIS: Attagene CIS-FACTORIAL HepG2 Assay for human Metal Responsive Element (MRE) (AID 2282954). The following applies: HepG2 MRE cis-reporter transcription, Attagene multiplex; actives raise or lower the signal. The procedure, abridged:
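Cells were transfected with cis-promoter reporter transcription units, then dosed for 24 h. RNA was reverse-transcribed, amplified, fluorescently labelled and resolved by capillary electrophoresis, and activity was fitted in both directions relative to DMSO.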

Test [7] can be described thus: ATG_TGFb_CIS: Attagene CIS-FACTORIAL HepG2 Assay for human Transforming Growth Factor (TGF) (AID 2282967). To be noted: HepG2 Attagene CIS TGFb reporter, mRNA transcription; actives raise or lower the signal. The method in brief:
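Liver HepG2 line, cis-factorial reporter panel, 24 h dosing. Quantitation: RT-PCR products labeled with 6-FAM, cut with HpaI, resolved by capillary electrophoresis; DMSO-referenced bidirectional analysis.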

Test [8] is described as follows: ATG_VDRE_CIS: Attagene CIS-FACTORIAL HepG2 Assay for human Vitamin D Receptor Element (VDRE) (AID 2282968). To be noted: HepG2 VDRE cis-reporter transcription, actives raise or lower the signal. The method in brief:
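Steps: transfect HepG2 with multiple reporter transcription units; dose chemicals 24 h; isolate RNA; RT-PCR; label with 6-FAM primer extension; HpaI digest; capillary electrophoresis. Curves fitted both directions against DMSO.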

In test [9] the target is Transcriptional activator Myb (Homo sapiens) (UniProt P10242). As to the kind of experiment: ATG_Myb_CIS: Attagene CIS-FACTORIAL HepG2 Assay for human Myeloblastosis (Myb) Proto-Oncogene Transcription Factor (AID 2282986). The following applies: HepG2 Attagene CIS-FACTORIAL Myb reporter transcription; actives raise or lower the signal. The procedure, abridged:
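Fluorescence signals from capillary electrophoresis of RT-PCR-amplified reporter cDNA give the read-out. Cells: HepG2 transfected with multiple cis-regulated reporter units. Exposure lasts 24 hours; DMSO defines baseline for gain or loss of signal.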

In test [10] the target is Nuclear respiratory factor 1 (Homo sapiens) (UniProt Q16656). Nature of the test: ATG_NRF1_CIS: Attagene CIS-FACTORIAL HepG2 Assay for human Nuclear Respiratory Factor 1 (NRF1) Orphan Gene (AID 2282987). To be noted: HepG2 NRF1 cis-element reporter, Attagene multiplex; actives raise or lower the signal. The procedure, abridged:
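Transcriptional reporter readout, one component of a 52-endpoint multiplexed HepG2 panel. Exposure 24 h; mRNA detected via RT-PCR and fluorescent capillary electrophoresis; fitting in both directions against DMSO.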

The nature of test [11]: ATG_NFI_CIS: Attagene CIS-FACTORIAL HepG2 Assay for human Nuclear Factor I (NFI) (AID 2282989). The following applies: HepG2 cis-regulatory reporter, NFI response element transcription; actives raise or lower the signal. The procedure, abridged: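 Transfected HepG2 liver cells, exposed 24 h, supplied total RNA for oligo(dT) reverse transcription and reporter-specific PCR. Labelled, HpaI-cut fragments were sized by capillary electrophoresis; DMSO set the baseline for bidirectional fitting.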

Test [12] has as its target Myc proto-oncogene protein (Homo sapiens) (UniProt P01106). Nature of the test: ATG_Myc_CIS: Attagene CIS-FACTORIAL HepG2 Assay for human Myelocytomatosis (Myc) Proto-Oncogene Transcription Factor (AID 2282990). The following applies: HepG2, Attagene cis-reporter transcription factor activity; actives raise or lower the signal. The procedure, abridged: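 Multiplexed cis-reporter transcription in HepG2 cells after 24 h chemical treatment. Reporter mRNA measured by RT-PCR and capillary electrophoresis fluorescence; activity fitted bidirectionally against DMSO control.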

Test [13] in a line: ATG_NF_kB_CIS: Attagene CIS-FACTORIAL HepG2 Assay for human Nuclear Factor Kappa B (NF-kB) (AID 2282991). The following applies: HepG2 Attagene cis-factorial NF-kB reporter mRNA; actives raise or lower the signal. The method in brief:
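HepG2, transient multi-reporter transfection, cis promoter elements (endogenous TFs). 24 h exposure. Total RNA → RT → PCR → 6-FAM label → HpaI → CE. Gain/loss vs DMSO.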

A short description of test [14]: ATG_NRF2_ARE_CIS: Attagene CIS-FACTORIAL HepG2 Assay for human Nuclear Factor Erythroid 2 Related Factor 2 (NFR2) response to Antioxidant Response Elements (ARE) (AID 2282992). The following applies: HepG2 Attagene ARE/NRF2 reporter, transcription factor activity; actives raise or lower the signal. The method in brief: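 Fluorescence intensity of reporter-specific cDNA fragments, separated by capillary electrophoresis, reflects mRNA induction in transfected HepG2 cells at 24 h. Activity is fitted bidirectionally, DMSO serving as baseline.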

Test [15] in a line: ATG_Oct_MLP_CIS: Attagene CIS-FACTORIAL HepG2 Assay for human Octamer-Binding Transcription Factor (Oct) (AID 2282993). The following applies: HepG2 Attagene cis-factorial Oct reporter, mRNA; actives raise or lower the signal. The method in brief:
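Using HepG2 cells bearing transfected cis-reporter constructs, mRNA induction was read after 24 h by fluorescent RT-PCR and capillary electrophoresis, with DMSO defining baseline for gain- or loss-of-signal fits.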

Test [16] deals with Nuclear receptor subfamily 1 group I member 2 (Homo sapiens) (UniProt O75469). As to the kind of experiment: ATG_PXR_TRANS: Attagene TRANS-FACTORIAL HepG2 Assay for human Pregnane X Receptor (PXR) (AID 2283008; active = hit-call score of the fitted dose curve at least 0.9, where 1 is the maximum). The procedure, abridged:
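Transient HepG2 transfectants carrying multiplexed reporter transcription units; PXR activity read through a Gal4 chimera. 24 h exposure. RT-PCR/CE fluorescence; upward curve fit referenced to DMSO.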

Test [17] in a line: ATG_BRE_CIS: Attagene CIS-FACTORIAL HepG2 Assay for human Bone Morphogenetic Protein (BMP) Response Element (BRE) (AID 2282933). To be noted: HepG2 BMP response element reporter, Attagene transcription factor profiling; actives raise or lower the signal. The procedure, abridged: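 A HepG2 multiplex reporter system measured inducible reporter mRNA 24 h post-dosing. Detection: RT-PCR, 6-FAM primer extension, HpaI digestion, capillary electrophoresis. Activity fitted bidirectionally relative to DMSO.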

A short description of test [18]: ATG_M_06_CIS: Attagene CIS-FACTORIAL HepG2 Assay for M06 Transcription Factor (Internal Marker) (AID 2282950). The following applies: HepG2 Attagene CIS-FACTORIAL M06 internal marker reporter; actives raise or lower the signal. The procedure, abridged: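 Cells (HepG2, transiently carrying cis-driven reporter units) receive chemical for 24 h before RNA isolation. Reporter cDNA is PCR-amplified, FAM-labelled by primer extension, HpaI-digested and sized on a capillary analyser.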

Test [19] in a line: ATG_XTT_Cytotoxicity: Cytotoxicity Assessment in the Attagene TRANS-FACTORIAL HepG2 Assay (AID 2283584; active = hit-call score of the fitted dose curve at least 0.9, where 1 is the maximum). The method in brief: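 Viability endpoint from XTT after 24 h chemical exposure of reporter-transfected human HepG2 liver cells; signal loss fitted relative to DMSO negative control.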
For test [20], the target named is Cellular tumor antigen p53 (Homo sapiens) (UniProt P04637). Nature of the test: ATG_p53_CIS: Attagene CIS-FACTORIAL HepG2 Assay for human p53 Transcription Factor (AID 2282994). To be noted: HepG2 p53 cis-element reporter, Attagene mRNA; actives raise or lower the signal. The method in brief: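 Transiently transfected HepG2 (multiple cis reporter transcription units); exposure 24 h; reporter RNA via RT-PCR, 6-FAM extension, 2 h HpaI digest at 37 C, CE detection; DMSO baseline.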

Inconclusive results are not listed. Active and inactive are the calls of the source. The calls were made as follows, unless noted: active = hit-call score of the fitted dose curve at least 0.9, where 1 is the maximum; inactive = score below 0.9.

Sequence of Myc proto-oncogene protein (Homo sapiens) (P01106 whole entry, looked up): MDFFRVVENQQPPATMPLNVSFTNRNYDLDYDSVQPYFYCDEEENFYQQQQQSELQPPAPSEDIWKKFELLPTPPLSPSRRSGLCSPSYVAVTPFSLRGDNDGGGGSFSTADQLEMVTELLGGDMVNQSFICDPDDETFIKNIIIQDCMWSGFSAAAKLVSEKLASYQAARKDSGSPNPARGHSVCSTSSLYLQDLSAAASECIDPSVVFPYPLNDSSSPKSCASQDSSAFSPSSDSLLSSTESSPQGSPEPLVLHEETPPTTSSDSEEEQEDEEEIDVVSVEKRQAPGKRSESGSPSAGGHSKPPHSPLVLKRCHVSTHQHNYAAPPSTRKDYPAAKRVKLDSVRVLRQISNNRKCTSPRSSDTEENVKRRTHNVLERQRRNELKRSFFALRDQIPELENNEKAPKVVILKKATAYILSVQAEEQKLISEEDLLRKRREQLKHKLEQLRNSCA
Sequence of Cellular tumor antigen p53 (Homo sapiens) (P04637 whole entry, looked up): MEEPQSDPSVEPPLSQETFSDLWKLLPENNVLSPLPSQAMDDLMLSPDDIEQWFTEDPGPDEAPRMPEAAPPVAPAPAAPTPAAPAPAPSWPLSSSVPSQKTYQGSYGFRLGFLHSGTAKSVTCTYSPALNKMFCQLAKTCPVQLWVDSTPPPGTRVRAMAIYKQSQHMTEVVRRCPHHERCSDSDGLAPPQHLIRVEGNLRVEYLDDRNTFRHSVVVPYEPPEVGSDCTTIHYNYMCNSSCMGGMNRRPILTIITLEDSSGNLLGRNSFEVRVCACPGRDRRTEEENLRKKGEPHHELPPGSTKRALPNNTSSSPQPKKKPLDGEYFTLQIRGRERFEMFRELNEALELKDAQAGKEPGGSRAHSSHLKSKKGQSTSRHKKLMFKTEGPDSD
Sequence of Transcriptional activator Myb (Homo sapiens) (P10242 whole entry, looked up): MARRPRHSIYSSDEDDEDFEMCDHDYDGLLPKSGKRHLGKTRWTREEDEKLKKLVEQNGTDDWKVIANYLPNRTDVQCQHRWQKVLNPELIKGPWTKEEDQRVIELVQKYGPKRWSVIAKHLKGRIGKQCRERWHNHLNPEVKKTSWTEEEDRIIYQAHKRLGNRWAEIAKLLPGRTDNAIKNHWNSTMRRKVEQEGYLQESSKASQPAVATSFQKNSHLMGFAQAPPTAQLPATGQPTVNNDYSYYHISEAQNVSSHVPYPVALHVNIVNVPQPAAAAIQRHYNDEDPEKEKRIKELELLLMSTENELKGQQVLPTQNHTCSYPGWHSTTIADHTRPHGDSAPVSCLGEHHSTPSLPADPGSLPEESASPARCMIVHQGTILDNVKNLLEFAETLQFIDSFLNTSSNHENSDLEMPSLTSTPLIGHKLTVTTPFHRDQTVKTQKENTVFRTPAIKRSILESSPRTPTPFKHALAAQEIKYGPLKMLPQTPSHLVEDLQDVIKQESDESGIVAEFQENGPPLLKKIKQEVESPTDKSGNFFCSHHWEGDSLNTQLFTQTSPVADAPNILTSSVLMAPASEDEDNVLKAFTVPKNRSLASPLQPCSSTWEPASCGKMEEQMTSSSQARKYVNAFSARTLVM
Sequence of Hypoxia-inducible factor 1-alpha (Homo sapiens) (Q16665 whole entry, looked up): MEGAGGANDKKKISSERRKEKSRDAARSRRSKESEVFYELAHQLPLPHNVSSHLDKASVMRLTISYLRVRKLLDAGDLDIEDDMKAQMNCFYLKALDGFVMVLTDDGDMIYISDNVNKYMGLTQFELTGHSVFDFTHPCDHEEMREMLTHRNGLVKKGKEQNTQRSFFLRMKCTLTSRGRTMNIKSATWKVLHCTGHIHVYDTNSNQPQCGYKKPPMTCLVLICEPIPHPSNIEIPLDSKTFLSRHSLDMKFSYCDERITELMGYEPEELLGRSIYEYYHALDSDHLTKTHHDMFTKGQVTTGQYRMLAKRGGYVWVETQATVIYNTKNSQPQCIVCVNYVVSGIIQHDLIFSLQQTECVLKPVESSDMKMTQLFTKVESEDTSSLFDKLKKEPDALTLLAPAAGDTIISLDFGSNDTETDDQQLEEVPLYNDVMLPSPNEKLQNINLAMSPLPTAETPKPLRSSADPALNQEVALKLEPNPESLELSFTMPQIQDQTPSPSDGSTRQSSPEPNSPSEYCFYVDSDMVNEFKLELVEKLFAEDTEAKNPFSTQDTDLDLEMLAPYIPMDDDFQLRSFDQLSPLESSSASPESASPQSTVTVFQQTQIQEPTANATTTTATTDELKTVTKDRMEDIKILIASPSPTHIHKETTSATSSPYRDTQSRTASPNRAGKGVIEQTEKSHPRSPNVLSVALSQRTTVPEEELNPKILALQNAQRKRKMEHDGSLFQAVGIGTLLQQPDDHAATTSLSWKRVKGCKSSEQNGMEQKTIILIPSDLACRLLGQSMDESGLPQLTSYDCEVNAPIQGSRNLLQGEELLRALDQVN
Sequence of Aryl hydrocarbon receptor (Homo sapiens) (P35869 whole entry, looked up): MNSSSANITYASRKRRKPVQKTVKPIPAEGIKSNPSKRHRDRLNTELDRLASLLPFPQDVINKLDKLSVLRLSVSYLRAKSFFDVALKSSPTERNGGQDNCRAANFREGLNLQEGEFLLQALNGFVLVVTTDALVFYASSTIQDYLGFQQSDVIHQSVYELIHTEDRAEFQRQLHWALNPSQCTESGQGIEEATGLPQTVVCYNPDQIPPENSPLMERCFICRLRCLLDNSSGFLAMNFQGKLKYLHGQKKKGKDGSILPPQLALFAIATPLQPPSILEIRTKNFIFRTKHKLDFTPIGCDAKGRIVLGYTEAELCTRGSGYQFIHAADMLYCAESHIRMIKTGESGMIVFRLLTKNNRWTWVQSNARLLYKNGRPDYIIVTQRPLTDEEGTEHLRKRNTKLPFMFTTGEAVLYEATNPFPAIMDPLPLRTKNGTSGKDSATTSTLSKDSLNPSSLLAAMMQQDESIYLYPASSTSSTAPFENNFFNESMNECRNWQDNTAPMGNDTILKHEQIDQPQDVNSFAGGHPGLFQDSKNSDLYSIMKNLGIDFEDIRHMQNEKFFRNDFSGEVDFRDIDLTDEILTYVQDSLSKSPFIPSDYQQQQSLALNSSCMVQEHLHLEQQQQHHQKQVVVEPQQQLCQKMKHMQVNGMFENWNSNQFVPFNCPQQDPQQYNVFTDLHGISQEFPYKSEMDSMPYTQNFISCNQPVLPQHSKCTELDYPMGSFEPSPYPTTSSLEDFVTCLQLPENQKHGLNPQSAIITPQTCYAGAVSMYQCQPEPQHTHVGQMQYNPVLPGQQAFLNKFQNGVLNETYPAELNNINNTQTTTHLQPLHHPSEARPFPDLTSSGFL
Sequence of Nuclear receptor subfamily 1 group I member 2 (Homo sapiens) (O75469 whole entry, looked up, the tested form may be a part): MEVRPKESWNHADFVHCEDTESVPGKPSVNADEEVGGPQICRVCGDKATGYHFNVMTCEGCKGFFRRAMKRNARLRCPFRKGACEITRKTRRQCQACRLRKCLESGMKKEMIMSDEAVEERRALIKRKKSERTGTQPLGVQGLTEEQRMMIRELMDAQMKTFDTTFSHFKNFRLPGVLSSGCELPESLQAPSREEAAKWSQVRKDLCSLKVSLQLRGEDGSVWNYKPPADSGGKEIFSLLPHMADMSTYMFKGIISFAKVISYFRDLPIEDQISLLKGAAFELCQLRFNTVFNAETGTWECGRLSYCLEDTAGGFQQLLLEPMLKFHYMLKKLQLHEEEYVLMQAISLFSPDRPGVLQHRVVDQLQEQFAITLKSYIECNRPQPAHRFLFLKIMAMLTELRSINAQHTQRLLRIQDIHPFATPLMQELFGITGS
Sequence of Nuclear respiratory factor 1 (Homo sapiens) (Q16656 whole entry, looked up): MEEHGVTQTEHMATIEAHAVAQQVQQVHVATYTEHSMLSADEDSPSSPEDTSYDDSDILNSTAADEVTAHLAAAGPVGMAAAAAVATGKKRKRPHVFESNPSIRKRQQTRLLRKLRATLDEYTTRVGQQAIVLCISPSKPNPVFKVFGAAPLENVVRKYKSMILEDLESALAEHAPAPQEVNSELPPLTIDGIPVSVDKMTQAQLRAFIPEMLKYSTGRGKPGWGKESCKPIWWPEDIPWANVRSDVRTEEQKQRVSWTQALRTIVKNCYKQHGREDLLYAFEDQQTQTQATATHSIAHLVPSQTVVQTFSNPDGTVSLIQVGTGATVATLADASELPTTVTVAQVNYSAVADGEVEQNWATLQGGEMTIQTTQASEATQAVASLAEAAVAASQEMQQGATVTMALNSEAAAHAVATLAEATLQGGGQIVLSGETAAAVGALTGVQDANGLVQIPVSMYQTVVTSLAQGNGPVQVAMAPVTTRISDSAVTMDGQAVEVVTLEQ

On to `CN(N=O)c1ccccc1`, for which the result in [1], in test [2], in [3], in test [4], in [5] and in test [6] was inactive. Further, the call in [7], in test [8], in test [9], in test [10], in test [11] and in test [12] was inactive. Also, the outcome in test [13], in test [14], in test [15] and in test [16] was inactive.

In the case of `C[N+](C)(C)CC(=O)[O-]`, the molecule was classed as inactive in [1], in test [17], in test [3], in test [18], in test [6] and in [7]. Besides, the result in [9], in [10], in test [11], in test [12], in [14] and in test [15] was inactive. Moreover, the outcome in test [19] was inactive.

Take `CCCC=NO`: the outcome in test [1], in test [17], in test [3], in [4], in test [5] and in [6] was inactive. The call in test [7], in test [8], in test [9], in test [10], in [11] and in test [12] was inactive. Further, the result in test [14], in test [15], in test [20], in test [16] and in test [19] was inactive.

Regarding `CCCCCCCCCCCC#N`, the outcome in [1], in test [2], in test [4], in test [18], in [5] and in [7] was inactive. For the same molecule, the call in test [8], in [9], in test [10], in test [12], in test [20] and in test [19] was inactive. In addition, the AC50 (usually the midpoint of the concentration-response curve, whichever way the signal moves) in test [11] is 169 µM (active); in [13] it was 131 µM (active); in test [14], 73.4 µM (active); in [15] it was 141 µM (active); in test [16] it was 19.5 µM (active).

Consider `c1ccc2c(c1)CCCC2`, for which the result in test [1], in [17], in test [2], in [3], in test [4] and in test [18] was inactive. The molecule was classed as inactive in test [5], in test [6], in [7], in test [8], in [9] and in test [11]. The result in test [12], in [13], in [14], in test [15], in test [20] and in test [19] was inactive.
